From PubChem BioAssay (EPA / NIEHS)
Results filed as inconclusive are left out. Activity calls are given as the source filed them. The calls were made as follows, unless noted: active = hit-call score of the fitted dose curve at least 0.9, where 1 is the maximum; inactive = score below 0.9.

Assays:
[1] = IUF_NPC2c_oligodendrocyte_migration_120hr: Leibniz Research Institute for Environmental Medicine (IUF) 120-hour Neural Progenitor Cell Migration Assay for Oligodendrocyte Migration (NPC2c) (AID 2284297)
Procedure, shortened: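 Read-out is the mean distance of O4-positive oligodendrocytes from the sphere core edge at 120 h, normalized to radial glia migration and fitted in the gain direction against DMSO. Spheres of primary human neural progenitors differentiated on laminin under continuous compound exposure.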

[2] = IUF_NPC2a_radial_glia_migration_120hr: Leibniz Research Institute for Environmental Medicine (IUF) 120-hour Neural Progenitor Cell Migration Assay for Radial Glia Migration (NPC2a) (AID 2284298)
Procedure, shortened: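 Readout: distance in um from sphere core edge to migration-area edge, derived from Hoechst nuclei density with a threshold-defined polynomial boundary. Spheres: hNPC, GW 16-19, 0.3 mm, on PDL/laminin; exposure 5 days; DMSO is baseline.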

[3] = IUF_NPC2a_radial_glia_migration_72hr: Leibniz Research Institute for Environmental Medicine (IUF) 72-hour Neural Progenitor Cell Migration Assay for Radial Glia Migration (NPC2a) (AID 2284299)
Procedure, shortened: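 Human fetal cortex (GW 16-19) neural progenitor spheres, 0.3 mm, plated on poly-D-lysine/laminin in N2 differentiation medium with compound from day 0. Radial glia migration distance (um, sphere core edge to migration edge) measured manually in four directions on 72 h brightfield images; well mean used.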

[4] = IUF_NPC4_neurite_length_120hr: Leibniz Research Institute for Environmental Medicine (IUF) 120-hour Neuronal Morphology Assay for Neurite Length (NPC4) (AID 2284302)
Procedure, shortened: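 Read-out is mean neurite length in µm of TUBB3-positive neurons, skeletonized from high-content fluorescence images after 120 h. Single 0.3 mm primary human neural progenitor spheres differentiated on poly-D-lysine/laminin under continuous compound exposure; DMSO was baseline.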

[5] = IUF_NPC5_oligodendrocyte_differentiation_120hr: Leibniz Research Institute for Environmental Medicine (IUF) 120-hour Oligodendrocyte Differentiation Assay (NPC5) (AID 2284304; active = hit-call score of the fitted dose curve at least 0.9, where 1 is the maximum;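 also: primary human fetal neural progenitor spheres plated to migrate and differentiate; share of O4-positive cells among Hoechst nuclei found by CNN image analysis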)
Procedure, shortened: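 Oligodendrocyte differentiation was scored after 120 h as the O4-positive share of Hoechst-stained nuclei across the neurosphere migration area, using a trained convolutional neural network on high-content fluorescence images. Human fetal neural progenitor spheres were dosed from day 0, normalised to DMSO.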

[6] = IUF_NPC4_neurite_area_120hr: Leibniz Research Institute for Environmental Medicine (IUF) 120-hour Neuronal Morphology Assay for Neurite Area (NPC4) (AID 2284305; active = hit-call score of the fitted dose curve at least 0.9, where 1 is the maximum)
Procedure, shortened: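 Neurite area is read out as the mean pixel area, excluding nuclei, of skeletonized TUBB3-positive neurons imaged after 120 h. Primary human neural progenitor spheres differentiated on poly-D-lysine/laminin with compound present from day 0. Activity was referenced to DMSO controls.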

[7] = IUF_NPC2-5_cytotoxicity_72hr: Cytotoxicity Assessment at 72 hours in the Leibniz Research Institute for Environmental Medicine (IUF) Neural Progenitor Cell Migration and Differentiation Assay for Cytotoxicity (NPC2-5) (AID 2284306; active = hit-call score of the fitted dose curve at least 0.9, where 1 is the maximum;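 also: LDH release into supernatant measured by resorufin fluorescence marking membrane damage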)
Procedure, shortened: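 Membrane integrity loss was scored from fluorescence (RFU) of resorufin generated by LDH in culture supernatant, 72 h after dosing. Differentiating human progenitor spheres received seven serial compound concentrations alongside a solvent control.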

[8] = IUF_NPC2-5_cytotoxicity_120hr: Cytotoxicity Assessment at 120 hours in the Leibniz Research Institute for Environmental Medicine (IUF) Neural Progenitor Cell Migration and Differentiation Assay (NPC2-5) (AID 2284307; active = hit-call score of the fitted dose curve at least 0.9, where 1 is the maximum;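 as to AC50: LDH released into supernatant as membrane damage marker via resorufin fluorescence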)
Procedure, shortened: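 Sphere plating starts differentiation and exposure together at day 0. Compound solution is half-replaced on day 3. At 120 h, medium supernatant is taken for an LDH membrane-integrity read based on resazurin reduction to resorufin fluorescence.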

[9] = IUF_NPC2-5_cell_number_120hr: Cell Number Assessment at 120 hours in the Leibniz Research Institute for Environmental Medicine (IUF) Neural Progenitor Cell Migration and Differentiation Assay (NPC2-5) (AID 2284308);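 also: count of Hoechst-stained nuclei in migration zone around plated human neural progenitor spheres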
Procedure, shortened: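 hNPC spheres, one per well, PDL/laminin, N2 medium, 37C, 5% CO2. Dosing day 0 → half-medium change with fresh compound day 3 → fix 120 h. Readout: Hoechst+ nuclei count, migration area; 7 concentrations plus solvent control.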

[10] = IUF_NPC2-5_viability_120hr: Viability Assessment at 120 hours in the Leibniz Research Institute for Environmental Medicine (IUF) Neural Progenitor Cell Migration and Differentiation Assay (NPC2-5) (AID 2284312)
Procedure, shortened: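 Alamar blue resorufin fluorescence read after 5 days of differentiation, with compound present from day 0 and replenished at day 3. Primary hNPC spheres on laminin-coated plates, 37C; seven concentrations plus solvent control, fitted against DMSO.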

[11] = IUF_NPC3_neuronal_differentiation_120hr: Leibniz Research Institute for Environmental Medicine (IUF) 120-hour Neuronal Differentiation Assay (NPC3) (AID 2284301)
Procedure, shortened: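 Single 0.3 mm neurospheres from human fetal cortex were plated in differentiation medium containing test compound. Medium was half-replaced on day 3. After 120 h cells were fixed, immunostained and imaged, and neuronal fraction was scored against DMSO control.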

Measured: AC50

CC[C@H](C)[C@H]1O[C@]2(C=C[C@@H]1C)C[C@@H]1C[C@@H](C/C=C(\C)[C@@H](O[C@H]3C[C@H](OC)[C@@H](O[C@H]4C[C@H](OC)[C@@H](O)[C@H](C)O4)[C@H](C)O3)[C@@H](C)/C=C/C=C3\CO[C@@H]4[C@H](O)C(C)=C[C@@H](C(=O)O1)[C@]34O)O2 (tested in a mixture with another compound)
inactive: [1] | [6]
active: [2] 3.4 µM | [3] 7.19 µM | [4] 7.61 µM | [5] 0.444 µM | [7] 7.55 µM | [8] 6.89 µM | [9] 7.63 µM | [10] 8.02 µM

COP(=O)(OC)OC=C(Cl)Cl
active: [1] 38.2 µM | [2] 40 µM | [3] 59.7 µM | [4] 13.5 µM | [6] 13.3 µM | [8] 89 µM | [9] 15 µM | [10] 29.7 µM
inactive: [7]

O=S1OCC2C(CO1)C1(Cl)C(Cl)=C(Cl)C2(Cl)C1(Cl)Cl (stereo not drawn)
active: [2] 13.1 µM | [5] 2.92 µM
inactive: all other assays above

CC(C)N(C(=O)COc1nnc(C(F)(F)F)s1)c1ccc(F)cc1
active: [8] 0.0343 µM
inactive: all other assays above

CC1(c2ccc(Oc3ccccc3)cc2)OC(=O)N(Nc2ccccc2)C1=O (stereo not drawn)
active: [2] 5 µM | [5] 1.61 µM
inactive: all other assays above

CNC(=O)CSP(=S)(OC)OC
inactive: all assays above

O=C(O)COc1ccc(Cl)cc1Cl
not listed: [5] | [6]
inactive: all other assays above

COP(=S)(OC)Oc1ccc([N+](=O)[O-])cc1
inactive: all assays above
